# EP2 mod: modulators of human EP2 prostaglandin E2 receptor. EP2-expressing cells, cAMP HTRF FRET, PGE2 co-stimulation. induction, % at 25 µM. hit rate 0.83% among 260,000;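 active = compounds whose cAMP rise, as percent of the full-agonist control response, exceeds 60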;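 note: rat C6 glioma line stably carrying human EP2 under a CMV promoter; the protocol text gives 20 µM as final concentration; 100% = response of wells given 1 µM PGE2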
# S1P4 antag: antagonists of human S1P4 receptor. O95977. S1P4-expressing cells, antagonist mode, reporter read-out. inhibition, % at 4.98 µM. hit rate 0.26% among 220,000. AID 1510; in the data active = inhibition above about 29%;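 note: 0% = wells stimulated with agonist and 100% = vehicle wells without agonist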
# S1P3 antag: antagonists of human S1P3 receptor | CHO S1P3 NFAT-BLA reporter, FRET fluorescence, antagonist mode | inhibition, % at 4.98 µM | Q99500 | hit rate 0.27% among 170,000;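 active = inhibition above the plate cutoff, the mean inhibition of test wells on that plate plus 3 SD, cut at about 28% in these data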;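 note: cells challenged with S1P at its EC80 of 0.8 µM; blue over green emission ratio from cleaved BLA substrate after 4 h stimulation; 0% = S1P-stimulated wells and 100% = unstimulated DMSO-only wells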
# Target sequence (Q99500 whole entry, looked up): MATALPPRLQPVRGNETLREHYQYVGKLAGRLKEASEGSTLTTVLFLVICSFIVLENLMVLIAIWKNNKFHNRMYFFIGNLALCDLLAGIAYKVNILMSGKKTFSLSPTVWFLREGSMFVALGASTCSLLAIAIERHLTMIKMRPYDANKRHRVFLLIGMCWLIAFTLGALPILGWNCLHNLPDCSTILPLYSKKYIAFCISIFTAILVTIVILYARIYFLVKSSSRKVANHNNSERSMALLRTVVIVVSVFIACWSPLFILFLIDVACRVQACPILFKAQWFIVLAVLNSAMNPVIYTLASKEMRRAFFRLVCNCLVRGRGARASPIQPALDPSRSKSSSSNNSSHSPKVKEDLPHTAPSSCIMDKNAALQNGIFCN
# S1P4 ag: activates the human S1P4 receptor | O95977 | S1P4-expressing cell line, agonist reporter assay | activation, % at 4.98 µM | hit rate 0.35% among 220,000; in the data active = activation above about 11%;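 note: 0% = DMSO vehicle and 100% = reference agonist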
# PGE2 EP2 inh: inhibitors of human EP2 prostaglandin E2 receptor; P43116; C6 glioma cells expressing human EP2, cAMP TR-FRET; cells stimulated with saturating PGE2; inhibition, % at 25 µM; hit rate 0.52% among 260,000;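 active = percent inhibition above 40 after rounding to a whole number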;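 note: rat C6 glioma host cells with rolipram phosphodiesterase inhibitor present; the protocol text gives 20 µM as final concentration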
# Pf gametocyte: kills late stage P. falciparum gametocytes; hit rate 0.065% among 150,000; inhibition, % at 10.9 µM; P. falciparum stage V gametocytes, ATP luminescence, 24 h; AID 743093;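 active = inhibition above the mean plus 3 SD of compounds within the control limits, set per campaign, cut at about 38% in these data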;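 note: 0% = DMSO wells and 100% = medium only without gametocytes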
# * hit, by the source's call; x = no result shown; ! = not confirmed by another sample. Only some compounds are listed: those with a hit (about 1.9% of all), similar ones and a draw of the others.
SMILES,EP2 mod,S1P4 antag,S1P3 antag,S1P4 ag,PGE2 EP2 inh,Pf gametocyte
COc1ccc(CN2CCN(C(=O)COc3ccccc3)CC2)c(OC)c1OC,-75.7,x,x,x,7.3,x
C=C1C2CC[C@H]3[C@]4(C)C[C@H](OC5OC(CO)C(OS(=O)(=O)O)C(OS(=O)(=O)O)C5OC(=O)CC(C)C)C[C@@H](C(=O)O)[C@H]4CC[C@]3(C2)[C@H]1O (stereo partly specified),-2.6,x,x,x,10.2,x
O=C(C[C@H](c1ccccc1)c1c(O)c2ccccc2oc1=O)c1ccccc1,11.9,x,x,x,45.7*,x
O=C1NC(=O)C(=Cc2ccc(Br)s2)C(=O)N1,-91.8,x,x,x,115.2*,x
CC1Oc2cc3c(-c4c(O)cc(O)c5c(O)c6c(cc45)OC(C)C(C)C6=O)c(O)cc(O)c3c(O)c2C(=O)C1C (stereo unspecified),-28.4,-4.6,42.7*,-1.6,15.7,x
Cc1ccccc1N1C(=O)NC(=O)/C(=C\c2cnn(-c3ccccc3)c2)C1=O,-56.7,3.6,-21.8,0.2,51.3*,10.7
CC1(C)[C@@H]2CC[C@@]1(C)CN(CCC[N+](C)(C)C)C2,14.3,x,x,x,41.3*,x
COc1cc2c(cc1OC)[C@@]13CCN4CC5=CCO[C@H]6CC(=O)N2[C@H]1[C@H]6[C@H]5C[C@H]43,0.6,-2.6,-43.4,-4.3,15.0,x
CCNC(=O)[C@H]1O[C@@H](n2cnc3c(N)ncnc32)[C@H](O)[C@@H]1O,35.6,-6.3,3.2,6.9,12.6,x
CC(C)c1ccc(C(c2c(O)c3ccccc3oc2=O)c2c(O)c3ccccc3oc2=O)cc1,-11.1,x,x,x,69.7*,x
N=C(N)SCc1ccc(Cl)c2ccccc12 (tested in a mixture with another compound),-54.5,x,x,x,61.2*,x
COc1ccc(CN2CCN(C(=O)COc3ccc(C)cc3)CC2)c(OC)c1,-108.4,x,x,x,9.1,x
Nc1c(C(=O)Nc2ccc([As](=O)(O)O)cc2)cnc2nnnn12,28.6,x,x,x,52.2*,x
CN1C[C@@H](C(=O)N[C@@]2(C)O[C@@]3(O)[C@H]4CCCN4C(=O)[C@@H](Cc4ccccc4)N3C2=O)C=C2c3cccc4[nH]cc(c34)C[C@@H]21,3.3,x,x,x,65.8*,x
CN1/C(=C\C=C\C2=[N+](C)c3ccc4ccccc4c3C2(C)C)C(C)(C)c2ccccc21,-45.7,-18.5,x,3.0,114.4*,x
COc1ccc(/C=C2\C(=O)C3CCN2CC3)cc1OC,-20.8,x,x,x,13.5,x
CCCN1CCc2cccc3c2[C@H]1Cc1ccc(O)c(O)c1-3,40.2,x,x,x,43.3*!,x
N[C@@H](Cc1cc(Br)c(O)c(Br)c1)C(=O)O,9.7,-6.4,0.1,1.5,14.5,x
COc1cccc(C2(O)CCNCC2)c1,-6.3,x,x,x,10.4,x
CCn1nc(-c2ccccc2)nc2c(=O)n(C)c(=O)nc1-2,-88.4,10.7,103.2*,1.9,42.6*,x
COC(=O)c1c(C)ccc2c(O)c3c(cc12)C(=O)c1c2c(cc(O)c1C3=O)[C@@]1(C)O[C@@](C)(O2)[C@@H](O)[C@H](N(C)C)[C@H]1O,12.2,x,x,x,42.4*,x
C[C@H]1CC[C@]2(NC1)O[C@H]1C[C@H]3[C@H]4CC=C5C[C@@H](O)CC[C@]5(C)[C@@H]4CC[C@]3(C)[C@H]1[C@@H]2C,7.4,x,x,x,57.7*,x
CCCCn1c(=O)c(C(=O)NCc2ccncc2)c(O)c2ccccc21,62.5*,-8.3,-30.5,-1.4,17.2,x
C=C(C)c1ccccc1 (tested in a mixture with another compound),9.7,x,x,x,55.3*,x
C[C@@H]1CC[C@@]2(OC1)OC1C(O)C3C4CC[C@H]5C[C@H](O[C@@H]6O[C@H](CO)[C@H](O[C@@H]7O[C@H](CO)[C@@H](O)[C@H](O[C@@H]8OC[C@@H](O)[C@H](O)[C@H]8O)[C@H]7O[C@@H]7O[C@H](CO)[C@H](O)[C@H](O[C@@H]8O[C@H](CO)[C@@H](O)[C@H](O)[C@H]8O)[C@H]7O)[C@H](O)[C@H]6O)[C@H](O)C[C@]5(C)C4CC[C@]3(C)C1[C@@H]2C (stereo partly specified),-37.8,x,x,x,116.5*,x
SMILES,EP2 mod,S1P4 antag,S1P3 antag,S1P4 ag,PGE2 EP2 inh,Pf gametocyte
C=CCN1C(=O)/C(=C/c2ccc(Br)s2)C(=O)NC1=S,x,x,x,x,x,14.2
CCCC/C(C)=C/[C@@H](NP(=O)(c1ccccc1)c1ccccc1)c1ccccc1,63.7*,10.6,-4.5,0.0,7.7,x
N#Cc1ccccc1Cn1cc(C(=O)c2cccs2)c2ccccc21,29.4,13.7,6.2,-0.1,14.6,x
Cc1nn(CCC#N)c2c1P(=S)(N1CCCC1)OC(c1ccc(F)cc1)=N2 (stereo unspecified),42.3,5.2,74.4*,-0.1,5.2,x
Cn1ccnc1C1(O)CC2CCC(C1)N2CC(=O)Nc1ccc2c(c1)OCO2 (stereo unspecified),-26.8,x,x,x,x,x
Cc1cccc(-n2c(C)nc3c(Cl)cc(Cl)cc3c2=O)c1,9.6,x,x,x,14.7,x
COc1cc2c(cc1OC)[C@]13CC[N@+]4(C)CC5=CCO[C@@H]6CC(=O)N2[C@@H]1[C@@H]6[C@@H]5C[C@]34O,27.4,x,x,x,41.5*,x
Cc1nn(Cc2ccccc2Cl)c(Cl)c1C(=O)OCC(=O)NCc1ccco1,43.1,-16.5,-17.4,1.0,7.4,x
CC/C(CC(c1ccccc1)c1c(O)c2ccccc2oc1=O)=N\NC(N)=S (stereo unspecified),40.5,-5.0,-2.1,0.9,3.7,x
Cc1nn(Cc2ccccc2)c(Cl)c1C(=O)Nc1ccc(OC(F)(F)F)cc1,-63.3,-10.9,-12.7,-0.9,10.0,-0.7
N[C@H](Cc1ccc2oc3cc(=O)c4ccccc4c-3nc2c1)C(=O)O,-18.4,x,x,x,68.5*,x
CC1CC(C)CN(C(=O)CN2C3CCC2CC(O)(c2nccn2C)C3)C1 (stereo unspecified),0.9,x,x,x,x,x
COC(=O)c1cn(Cc2ccc(C#N)cc2)c2ccccc12,49.1,x,x,x,12.3,x
CC12CCC3C(CC=C4CC(O)CCC43C)C1C/C(=C\N1CCCC1)C2=O (stereo unspecified),-4.6,-61.5,3.0,-0.1,5.6,x
O=C(O)C[C@@H]1OCC=C2CN3CC[C@]45c6ccccc6N[C@H]4[C@H]1[C@H]2C[C@H]35,0.6,x,x,x,50.9*,x
O=C(CN1C2CCC1CC(O)(c1ccccc1F)C2)NC1CCS(=O)(=O)C1 (stereo unspecified),6.9,x,x,x,7.1,x
C[C@]12CC[C@@H]3c4ccc(O)c(O)c4CC[C@H]3[C@@H]1CC[C@@H]2O,-23.7,8.1,-5.0,0.1,89.0*,x
CCC1CCCCN1C(=O)CN1C2CCC1CC(O)(c1nccn1C)C2 (stereo unspecified),2.9,x,x,x,x,x
CC1(C)CC(=N[N-]C(N)=[SH+])CC(C)(C)N1.CC1(C)CC(=N[N-]C(N)=[SH+])CC(C)(C)N1.[Ni],-5.7,x,x,x,50.9*,x
C[C@H]1C/C=C/[C@H]2[C@H](O)[C@H](C)[C@@](C)(O)[C@H]3[C@H](Cc4ccccc4)NC(=O)[C@]32[C@H](O)/C=C/[C@](C)(O)C1,x,x,x,x,17.2,x
CC1(C)N=C(N)N=C(N)N1c1cccc(C(=O)Nc2ccc(S(=O)(=O)F)cc2)c1,11.8,x,x,x,52.1*,x
